Experimental data taken from PubChem BioAssay (Tox21).
Results filed as inconclusive are left out. Activity calls are given as the source filed them. Unless noted, calls come from the whole dose curve; as a rule, active = well fitted curve in the direction sought with a large enough effect in the repeat runs; inconclusive = weak or mixed curves; inactive = no such curve, though single readings can be large; an effect the other way counts as inactive or inconclusive.

Tests used:
[1] = qHTS assay to identify small molecule agonists of H2AX (AID 1224845; active = well fitted activation curve with a large enough effect in the signal ratio in the repeat runs, not every such curve was filed as active; the % refers to the signal ratio)
Summary of the method: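 Wild-type CHO-K1 cells plated overnight, then exposed 3 hr at 37C to compounds at 15 concentrations (0.76% DMSO). Lysed, then HTRF anti-pH2AX(S139)-cryptate/anti-H2AX-d2 detection after 24 hr at room temperature; emissions 665 and 620 nm.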

[2] = qHTS assay to identify small molecule agonists of the hypoxia (HIF-1) signaling pathway (AID 1224846; active = well fitted activation curve with a large enough effect in the signal ratio in the repeat runs, not every such curve was filed as active; the % refers to the signal ratio)
Summary of the method: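 Reporter induction in HRE-bla ME-180 cells is taken as agonism: cells sit 5 hrs after plating, receive compounds or DMSO only, incubate 17 hrs at 37C under 5% CO2, and are loaded with CCF4-AM for beta-lactamase FRET measurement.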

[3] = qHTS assay to identify small molecule agonists of H2AX - cell viability counter screen (AID 1224847; calls by dose curve; note: top concentration of the series differs between compounds; nearly all actives have a fitted effect of over 30% in size)
Summary of the method: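 Wild-type CHO-K1 cells (10% FBS medium) were plated overnight at 37C, exposed to compounds at 15 concentrations for 3 hr at 37C (0.76% DMSO final), and viability was read as CellTiter-Glo luminescence after 30 min at room temperature.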

[4] = qHTS assay to identify small molecule agonists of the estrogen related receptor (ERR) signaling pathway from Tox21 library (AID 1224849; calls by dose curve; note: nearly all actives have a fitted effect of over 15% in size); conditions: ERR reporter cell line, ONE-Glo luciferase, 18 h; at 92.4 µM (top of the series) unless noted
Summary of the method: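 Tox21 compounds tested for ERR agonism in an NTP reporter cell line: 18 h treatment at 37 C, then ONE-Glo luminescence.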

[5] = qHTS RealTime-Glo MT Cell Viability Assay in HepG2 cells - 24 hour (AID 1224867); note: nearly all actives have a fitted effect of over 50% in size
Summary of the method: (§1)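 Compound treatment began 5 h after plating HepG2 cells (600/well) with NanoLuc luciferase and prosubstrate. Plates stayed at 37 C for 40 h; luminescence was captured at six time points, 0 h through 40 h.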

[6] = qHTS RealTime-Glo MT Cell Viability Assay in HEK293 cells - 32 hour (AID 1224868); note: top concentration of the series differs between compounds; nearly all actives have a fitted effect of over 50% in size
Summary of the method: (§2)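 Quantitative high-throughput screen of the Tox21 10K library in HEK293: cells and RealTime-Glo reagents plated together, compound added at 5 h, luminescence monitored through 40 h at 37 C.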

[7] = A CellTox Green Cytotoxicity Assay to monitor cytotoxicity in HEK293 cells - 0 hour (AID 1224869); note: nearly all actives have a fitted effect of over 50% in size
Summary of the method: (§3)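 Tox21 screen in HEK293: membrane-impermeant cyanine dye fluoresces on binding dead-cell DNA; compound pinned 5 h post-seeding, plates held at 37 C, signal read repeatedly through 40 h.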

[8] = qHTS RealTime-Glo MT Cell Viability Assay in HepG2 cells - 40 hour (AID 1224870); note: nearly all actives have a fitted effect of over 50% in size
Summary of the method: (§4)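 HepG2 cells mixed with RealTime-Glo MT reagents (NanoLuc plus cell-permeant prosubstrate) were seeded at 600 cells/well, incubated 5 h at 37 C/5% CO2, then pinned with compounds in DMSO; nonlytic luminescence tracked viability during 40 h treatment.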

[9] = A CellTox Green Cytotoxicity Assay to monitor cytotoxicity in HEK293 cells - 40 hour (AID 1224871); note: nearly all actives have a fitted effect of over 45% in size
Summary of the method: as §3

[10] = qHTS RealTime-Glo MT Cell Viability Assay in HEK293 cells - 16 hour (AID 1224872)
Summary of the method: as §2

[11] = qHTS RealTime-Glo MT Cell Viability Assay in HepG2 cells - 8 hour (AID 1224873); note: nearly all actives have a fitted effect of over 55% in size
Summary of the method: as §4

[12] = qHTS RealTime-Glo MT Cell Viability Assay in HEK293 cells - 40 hour (AID 1224874); conditions: RealTime-Glo luminescence; max response: hits give low values; note: nearly all actives have a fitted effect of over 50% in size
Summary of the method: (§5)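 HEK293 + NanoLuc + prosubstrate, 600 cells/well; 5 h, 37 C/5% CO2; compound 23 nL in DMSO by pintool; 37 C; luminescence read at 0, 8, 16, 24, 32 and 40 h time points.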

[13] = A CellTox Green Cytotoxicity Assay to monitor cytotoxicity in HEK293 cells - 24 hour (AID 1224875); note: nearly all actives have a fitted effect of over 45% in size
Summary of the method: as §3

[14] = A CellTox Green Cytotoxicity Assay to monitor cytotoxicity in HepG2 cells - 16 hour (AID 1224876); note: nearly all actives have a fitted effect of over 45% in size
Summary of the method: (§6)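 Measurements at 0, 8, 16, 24, 32 and 40 h of treatment captured CellTox Green fluorescence in HepG2 cells that had been co-plated with reagent and preincubated 5 h at 37 C/5% CO2.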

[15] = qHTS RealTime-Glo MT Cell Viability Assay in HepG2 cells - 32 hour (AID 1224877); note: nearly all actives have a fitted effect of over 55% in size
Summary of the method: as §1

[16] = A CellTox Green Cytotoxicity Assay to monitor cytotoxicity in HepG2 cells - 24 hour (AID 1224878); note: nearly all actives have a fitted effect of over 45% in size
Summary of the method: as §6

[17] = qHTS RealTime-Glo MT Cell Viability Assay in HEK293 cells - 0 hour (AID 1224880)
Summary of the method: as §5

[18] = A CellTox Green Cytotoxicity Assay to monitor cytotoxicity in HEK293 cells - 32 hour (AID 1224881); note: nearly all actives have a fitted effect of over 40% in size
Summary of the method: as §3

[19] = A CellTox Green Cytotoxicity Assay to monitor cytotoxicity in HepG2 cells - 40 hour (AID 1224879); note: nearly all actives have a fitted effect of over 40% in size
Summary of the method: as §6
% is set by controls: 0 for no effect and ±100 for the full control effect.

C=CCCCCCC
inactive: Potency [1] | outcome [2] | Potency [3] | activity change, positive = activation [4] 4.67% | Potency [5] | Potency [6] | Potency [7] | Potency [8] | Potency [9] | Potency [10] | Potency [11] | max response [12] 9.99% | Potency [13] | Potency [14] | Potency [15] | Potency [16] | Potency [17] | Potency [18]

CCOc1ccc2[nH]cc(C(=O)NCc3ccccc3)c(=O)c2n1
inactive: Potency [1] | outcome [2] | Potency [3] | activity change, positive = activation [4] -48.4% | Potency [5] | Potency [6] | Potency [7] | Potency [8] | Potency [9] | Potency [10] | max response [12] -23.2% | Potency [13] | Potency [14] | Potency [15] | Potency [16] | Potency [19] | Potency [18]

COC(=O)C(C)=O
inactive: Potency [1] | outcome [2] | Potency [3] | activity change, positive = activation [4] -4.12% | Potency [5] | Potency [6] | Potency [7] | Potency [8] | Potency [9] | Potency [10] | Potency [11] | max response [12] -0.909% | Potency [13] | Potency [15] | Potency [16] | Potency [19] | Potency [17] | Potency [18]

O=C(Cl)c1ccc([N+](=O)[O-])cc1
inactive: Potency [1] | outcome [2] | Potency [3] | Potency [5] | Potency [6] | Potency [7] | Potency [8] | Potency [9] | Potency [10] | Potency [11] | max response [12] 7.36% | Potency [13] | Potency [15] | Potency [16] | Potency [19] | Potency [18]

COC(Cc1ccccc1)OC
inactive: Potency [1] | outcome [2] | Potency [3] | Potency [5] | Potency [6] | Potency [7] | Potency [8] | Potency [9] | Potency [10] | Potency [11] | max response [12] 17.4% | Potency [13] | Potency [14] | Potency [15] | Potency [16] | Potency [19] | Potency [18]

CC(C)CC=O
inactive: Potency [1] | outcome [2] | Potency [3] | Potency [5] | Potency [6] | Potency [7] | Potency [8] | Potency [9] | Potency [10] | Potency [11] | max response [12] 6.71% | Potency [13] | Potency [14] | Potency [15] | Potency [16] | Potency [19] | Potency [17] | Potency [18]

CCOC(=O)CC(C)C
inactive: Potency [1] | outcome [2] | Potency [3] | Potency [5] | Potency [6] | Potency [7] | Potency [8] | Potency [9] | Potency [10] | Potency [11] | max response [12] 6.18% | Potency [13] | Potency [14] | Potency [15] | Potency [16] | Potency [19] | Potency [17] | Potency [18]
